Data reported in the supplement of paper PMC3334620.
The full ranking holds about 33,000 sequences; the median of “E-score (-0.5 to 0.5)” is about -0.0034, and the highest 2% start at about 0.25. This excerpt belongs to a sample that is enriched for the highest values.

target: T1, Yap3 (UniProt P38749); assay: PBM E-score (8-mer binding enrichment) (E-score (-0.5 to 0.5)); higher = stronger / more preferred TF binding; details: protein concentration: 100 nM; construct: GST-full length
T1 sequence: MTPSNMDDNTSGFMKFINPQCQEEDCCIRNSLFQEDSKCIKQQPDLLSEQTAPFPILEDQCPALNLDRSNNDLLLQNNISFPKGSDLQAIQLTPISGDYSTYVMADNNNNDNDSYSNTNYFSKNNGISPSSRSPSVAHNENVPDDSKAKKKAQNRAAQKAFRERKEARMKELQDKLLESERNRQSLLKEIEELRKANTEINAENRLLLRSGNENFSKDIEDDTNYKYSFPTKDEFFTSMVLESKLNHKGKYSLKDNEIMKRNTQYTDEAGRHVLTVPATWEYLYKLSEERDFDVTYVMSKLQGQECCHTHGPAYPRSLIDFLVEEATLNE
Description: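 Universal 'all 10-mer' protein binding microarrays (Agilent AMADID 015681) probed with GST-tagged S. cerevisiae TFs (full-length or DBD) made by in vitro transcription/translation (PURExpress), about 100-200 nM. Bound TF was detected with fluorescent anti-GST. Each ungapped 8-mer (which stands for itself and its reverse complement) is scored by the PBM enrichment score (E-score), a modified Wilcoxon-Mann-Whitney statistic from -0.5 to +0.5, computed with the Universal PBM Analysis Suite. Scale: above 0.35 generally sequence-specific binding.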

| Sequence | PBM E-score |
| --- | --- |
| AAGGCCCC | -0.285 |
| CTGTAAGC | -0.0121 |
| AGAAATCA | 0.0967 |
| CAACCGCC | -0.103 |
| TAGCAACA | 0.114 |
| CGATAGAA | 0.0788 |
| CGGTTCGA | 0.0689 |
| GCGATCGC | 0.191 |
| CAATACAA | 0.187 |
| GAACCAAC | 0.00249 |
| AATAATCA | 0.11 |
| ATTATGTC | 0.198 |
| GAATAAAA | 0.178 |
| AACAAAAA | 0.307 |
| GTAATGGA | 0.288 |
| ATTGAAAC | 0.155 |
| ACGAATAT | 0.212 |
| AATATGGG | 0.0708 |
| AAACATAG | -0.0382 |
| CTCCATAA | -0.0865 |
| AATTTACC | 0.145 |
| TCACAAAA | 0.206 |
| AACATAAG | 0.308 |
| TACAGAAA | 0.262 |
| ATCTGTTG | -0.0152 |

| Sequence | PBM E-score |
| --- | --- |
| AAGAATAT | 0.0717 |
| ACAGCAAG | 0.247 |
| GTATGAGA | 0.158 |
| CATCGCTA | 0.0613 |
| AAAGTGCT | 0.0686 |
| CGGCTCTA | -0.067 |
| GACTGCAA | -0.0662 |
| CATGTTGA | 0.255 |
| ATATATGC | 0.224 |
| ACTATTAG | 0.136 |
| ATCAATTA | 0.318 |
| ATTAATCA | 0.287 |
| CGCATTGA | 0.125 |
| ACAGCAGG | -0.126 |
| GATCGACA | -0.00076 |
| ACTTTACA | 0.052 |
| ACGCTATC | 0.109 |
| GAAATGAA | 0.289 |
| ACCTAATC | 0.245 |
| GCTCTGTA | -0.055 |
| ATGATCGA | 0.0147 |
| ACATGATA | 0.263 |
| ACCAAATG | 0.0905 |
| GTAAATTA | 0.223 |
| CATTTCAA | 0.265 |

| Sequence | PBM E-score |
| --- | --- |
| AAAATTAG | 0.227 |
| GCTTGGAC | -0.0766 |
| GCAGTGAA | 0.225 |
| CAATTATA | 0.167 |
| GAGGCACA | -0.0567 |
| AAAATGGA | 0.309 |
| ATAAGGTG | -0.00609 |
| AAATAGAA | 0.0373 |
| CCAGTGTC | -0.1 |
| CGGTCGCC | -0.2 |
| ACAGAGAT | 0.0805 |
| CATACACC | 0.0314 |
| ACGCGCGC | 0.181 |
| AAAGATCC | -0.0985 |
| GCCAGTAA | -0.206 |
| ATTTATTG | 0.0964 |
| CTTACGAA | 0.259 |
| GATAATAC | 0.182 |
| CAGAACAA | 0.248 |
| ATAAATAT | 0.267 |
| CGGTGTGA | 0.115 |
| GTTTATTA | 0.268 |
| ACACCCTG | -0.133 |
| CTCTCTAC | 0.111 |
| GTACAAAA | 0.233 |

| Sequence | PBM E-score |
| --- | --- |
| ATATTTAA | 0.339 |
| TGTTCTAA | 0.256 |
| AACTTGCA | 0.108 |
| ACAAGGGG | -0.193 |
| AGCGAGAA | -0.0207 |
| ACATTTTC | 0.125 |
| AAGGACAC | -0.0338 |
| ACAAGAAT | 0.1 |
| GATGTCCC | -0.134 |
| CCAGCAGA | -0.17 |
| AATATAAT | 0.179 |
| CGGGTAAC | -0.0884 |
| CATTGAAC | 0.07 |
| CGATCGTA | 0.126 |
| ACTTATAT | 0.29 |
| CTGCATTA | -0.0676 |
| TATATGAA | 0.203 |
| ATTATTGG | 0.0681 |
| CATAGCAC | 0.0592 |
| GACAAATA | 0.299 |
| AGCATATA | 0.0558 |
| AATACGTA | 0.296 |
| GTTACGAA | 0.181 |
| CATGAGTA | 0.0202 |
| AATTATTA | 0.311 |

| Sequence | PBM E-score |
| --- | --- |
| CGTACCAA | 0.21 |
| ATCTGCGG | -0.0331 |
| CAAATATC | 0.285 |
| ATTACGAA | 0.329 |
| CCGCTAGG | -0.128 |
| GTGCACTA | 0.0636 |
| ATAATATC | 0.194 |
| AATATGTC | 0.111 |
| CGTGACAG | -0.154 |
| ATTCACAA | 0.294 |
| GCAATCCA | 0.0882 |
| AGTGGCCG | -0.119 |
| ACTCTAAG | -0.0616 |
| GCCTATGA | -0.134 |
| AGACAATC | 0.129 |
| CGGATAGC | 0.052 |
| ACAAGTAA | 0.0548 |
| CCAAATAC | -0.144 |
| AAGTATAC | 0.266 |
| CGCACACG | -0.135 |
| CTACATTA | 0.11 |
| AACATCTC | 0.08 |
| AAATTATA | 0.249 |
| GGCTACGA | -0.0605 |
| ACTTATAG | -0.0355 |

| Sequence | PBM E-score |
| --- | --- |
| ATGTAACG | 0.164 |
| ATCAGTAG | 0.0393 |
| ATCCTCTC | -0.0398 |
| CCCAGTTC | -0.0993 |
| AAGTAACC | 0.0184 |
| AATTATAC | 0.26 |
| GATTTCAA | 0.0767 |
| ATTACGAC | 0.269 |
| AAAATTAC | 0.273 |
| AAAATACT | 0.0626 |
| ATGGTATC | 0.175 |
| CCTTCATC | -0.195 |
| AGCTTGAC | -0.0896 |
| AGACCATA | 0.156 |
| GCATAAGA | 0.0573 |
| TAGAGGCA | -0.0959 |
| GGTCCACC | -0.329 |
| AAGATACT | -0.0357 |
| TGCAATAA | 0.272 |
| CAGCTGCC | -0.0739 |
| AAAACTAT | 0.182 |
| ACTAATCT | 0.00634 |
| GAATAATC | 0.217 |
| ATTTTCAG | 0.286 |
| CAACGGAA | 0.15 |

| Sequence | PBM E-score |
| --- | --- |
| GCATGATA | 0.184 |
| AAGGTATC | -0.00987 |
| ACAAAAAC | 0.143 |
| CGCTAACA | 0.118 |
| ATGTACAA | 0.0885 |
| AATGATAT | 0.242 |
| ACCCTTCT | -0.142 |
| CGTAATGC | 0.203 |
| CCTAGTCA | 0.0001 |
| TAACATAA | 0.337 |
| CCATTACG | 0.0884 |
| CGGAGCTA | -0.142 |
| AAGTAAAG | 0.103 |
| AATAGATA | 0.267 |
| GACACCGA | -0.136 |
| AATGATTA | 0.325 |
| AATTCGCC | 0.125 |
| ACTGAAAC | 0.27 |
| ACCCCTTC | -0.182 |
| CCAATTAA | 0.0782 |
| CGAATATC | 0.154 |
| CCTTATGA | 0.113 |
